CHT allo act = human CHT allosteric activation; B-score at 10 µM; CHT-expressing cells, membrane potential dye, choline EC20; active compounds read high; LV-AA mutant CHT in HEK293 cells; AID 488977; actives 0.49% (n = 310,000);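 active = initial fluorescence not abnormally high and integrated response B-score, plate-corrected, over 3 SD above library mean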
TMEM16A act = mouse TMEM16A channel activation, primary screen. AID 623877. B-score at 10 µM. HEK293 TMEM16A/YFP-H148Q/I152L, iodide quench fluorescence; active compounds read low. Q8BHY3. actives 0.3% (n = 340,000);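 active = fluorescence-ratio B-score plate-corrected deviation score at least 3 library SD below zero, with starting fluorescence score within 5 deviations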;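 note: channel opened by trigger with iodide after compound preincubation; score built on the fluorescence ratio of max minus min over baseline; more negative score means more quench and so TMEM16A activation or potentiation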
Target sequence (Q8BHY3 whole entry, looked up): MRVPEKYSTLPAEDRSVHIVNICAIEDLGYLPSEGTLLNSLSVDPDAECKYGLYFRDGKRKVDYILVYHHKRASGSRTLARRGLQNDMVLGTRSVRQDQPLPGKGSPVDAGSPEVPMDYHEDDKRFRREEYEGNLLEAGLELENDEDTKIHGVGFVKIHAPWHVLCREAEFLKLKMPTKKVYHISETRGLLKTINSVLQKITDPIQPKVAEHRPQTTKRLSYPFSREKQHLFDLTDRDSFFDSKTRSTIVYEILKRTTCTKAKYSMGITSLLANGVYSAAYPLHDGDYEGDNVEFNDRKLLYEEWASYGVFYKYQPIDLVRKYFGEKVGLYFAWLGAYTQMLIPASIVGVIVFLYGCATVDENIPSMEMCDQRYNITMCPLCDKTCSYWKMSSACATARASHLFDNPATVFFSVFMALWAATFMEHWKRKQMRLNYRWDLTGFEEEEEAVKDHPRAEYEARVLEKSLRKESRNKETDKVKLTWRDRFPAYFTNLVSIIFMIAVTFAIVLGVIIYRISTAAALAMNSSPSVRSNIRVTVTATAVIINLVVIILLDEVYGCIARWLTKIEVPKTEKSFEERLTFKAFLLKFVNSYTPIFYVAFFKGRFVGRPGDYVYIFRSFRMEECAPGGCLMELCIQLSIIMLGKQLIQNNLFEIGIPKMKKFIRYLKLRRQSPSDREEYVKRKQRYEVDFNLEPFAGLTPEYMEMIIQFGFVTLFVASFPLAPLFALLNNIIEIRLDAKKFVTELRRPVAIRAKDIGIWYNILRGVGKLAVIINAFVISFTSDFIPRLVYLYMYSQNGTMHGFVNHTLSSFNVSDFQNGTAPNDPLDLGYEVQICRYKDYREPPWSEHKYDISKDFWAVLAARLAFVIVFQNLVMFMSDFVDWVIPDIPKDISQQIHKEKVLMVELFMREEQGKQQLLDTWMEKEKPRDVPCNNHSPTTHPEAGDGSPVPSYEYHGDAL
ANO1 block = blocks the mouse calcium-activated chloride channel TMEM16A | HEK293 TMEM16A/YFP iodide influx fluorescence, ionomycin | actives 1.2% (n = 310,000) | normalized B-score (activity score, 25-100; higher = stronger inhibition) at 10 µM | Q8BHY3;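 active = ratio plate-corrected score three or more library SD toward inhibition, starting fluorescence score within five deviations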;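 note: score derived from kinetic fluorescence span divided by baseline fluorescence per well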
CHT block = human CHT choline transport inhibition. Q9GZV3. CHT-expressing cells, membrane potential dye, choline response; active compounds read low. B-score at 10 µM. actives 0.86% (n = 310,000);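 active = B-score over 3 SD under the library average, and starting fluorescence ratio not unusually high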;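 note: choline stimulus applied at its EC90 after an EC20 pre-addition; B-score computed on integrated fluorescence ratio after choline addition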
* marks the source's active call; other numbers are inactive results; i = inactive; / = no result given. An excerpt weighted towards active compounds, which were near 2.4% of everything screened.

SMILES	CHT allo act	TMEM16A act	ANO1 block	CHT block
C=CCOc1ccc(CNn2nnnc2N)cc1	i	-14*	i	i
O=C(Nc1ccn(Cc2ccc(Cl)cc2)n1)c1ccccc1	i	i	25*	i
NC(=O)COC(=O)c1ccccc1OCc1ccc(Cl)cc1	i	-25*	i	i
CC(C)n1cnc2c(Nc3ccc(F)c(Cl)c3)nc(NCCO)nc21	i	i	i	-5.4*
Nn1cnc2sc3c(c2c1=O)CCC3	i	i	i	i
CC1=NN(c2ccccc2)C(=O)C1C(=O)c1cc([N+](=O)[O-])cc([N+](=O)[O-])c1 (stereo not given)	i	i	i	i
O=C(N/N=C/c1cn(-c2ccccc2)nc1-c1cc2ccccc2o1)c1ccncc1	i	i	25*	i
Cc1ccc(-c2nc(CSCC(=O)N3CCN(c4ccccn4)CC3)c(C)o2)cc1	i	i	25*	i
O=C(NCc1ccccn1)c1coc(=O)c(Br)c1	i	i	100*	i
N#C/C(=C/c1ccc(O)c([N+](=O)[O-])c1)C(=O)Nc1ccccc1	i	i	25*	i
O=C(Cn1ncc2c3ccccc3n(Cc3ccccc3F)c2c1=O)NCCCN1CCCC1=O	i	-5.2*	i	i
CCCCOc1ccc(-c2cc(C(=O)NNC(=S)NCC)c3ccccc3n2)cc1	i	i	100*	i
O=C(CCc1ccc(S(=O)(=O)N2CCOCC2)cc1)Nc1nc(COc2ccccc2)cs1	i	i	25*	i
FC(F)Oc1ccc(-c2c[n+]3c(n2-c2ccccc2)CCCCC3)cc1	i	i	i	i
Cc1cc(C)nc(-n2nc(C)cc2Nc2ccccc2)n1	i	i	i	-5.2*
COc1cccc(CN(C)C(=O)c2cc(-c3ccc(F)cc3)nc3ccccc23)c1	i	i	100*	i
Cc1ccc2c(c1)C(c1ccc(F)cc1)N(C(=O)c1ccccc1Br)CC(=O)N2 (stereo not given)	i	i	i	i
COCCN(C(=O)CNC(=O)c1cccs1)C(C(=O)NC1CCCC1)c1cccs1 (stereo not given)	i	i	i	i
COc1cccc(-n2cc(CNC(=O)C3CCC(=O)N(C4CC4)C3)cn2)c1 (stereo not given)	i	i	i	i
CC1=NN(C(N)=S)C(=O)C1N=Nc1c(Cl)cc([N+](=O)[O-])cc1Cl (stereo not given)	i	i	25*	i
Cc1cc(NCCCn2ccnc2)n2ncc(-c3ccccc3)c2n1	i	i	i	i
COC(=O)C(C)Sc1nc2c(c(=O)n(C)c(=O)n2C)n1CCC(C)C (stereo not given)	i	i	i	i
CCOC(=O)Cn1c2ccc(C)cc2c2nc(C)sc21	i	i	i	i
CC1CC(C)C[N+](=C2C=C(N3CCCC3)CC(C)(C)C2)C1 (stereo not given)	/	i	/	/
O=C(Nc1ncc(Br)s1)C(Cc1ccccc1)n1cccc1 (stereo not given)	i	i	100*	i
SMILES	CHT allo act	TMEM16A act	ANO1 block	CHT block
CCOC(=O)Nc1sc(C)nc1-c1ccccc1	i	i	i	i
O=C(CSc1nccc(=O)[nH]1)NC1CCCCCC1	/	i	/	/
O=C1c2ccccc2-c2onc3ccc(N4CCCC4)c1c23	/	-8.3*	/	/
CC(C)(C)c1ccc(OCC(=O)NNC(=S)NC(=O)c2ccco2)c(Br)c1	i	-9*	25*	i
COc1ccc(-c2[nH]ncc2CN2CCC(OCc3ccccc3)CC2)c(F)c1	i	i	i	i
COc1cccc(/C=C2\SC(=O)N(CC(=O)NCCCn3ccnc3)C2=O)c1	i	i	i	i
O=C(O)CC1=C(O)C(=O)N(c2ccccc2)C1c1ccccc1 (stereo not given)	i	i	i	i
Clc1ccc2[nH]c3c(NCC4CCCO4)ncnc3c2c1 (stereo not given)	i	/	100*	i
COC(=O)CCCC1=CC2=CC(=O)C(C)(OC(=O)c3ccc(Cl)nc3)C(=O)C2=CO1 (stereo not given)	i	/	i	i
COc1ccc2ccccc2c1/C=N/NC(=S)NCCN1CCOCC1	i	-29*	i	i
CCc1cc(C(=O)NNC(=S)NCc2ccccc2)cs1	i	i	i	i
COc1cc(C)c(C)cc1S(=O)(=O)N1CCCCC1c1cccnc1 (stereo not given)	i	-6*	i	i
CC(=O)N1c2c(cc(Br)cc2S(=O)(=O)N2CCN(c3ccccc3F)CC2)CC1C (stereo not given)	i	i	25*	i
CC(OC(=O)c1oc2ccccc2c1COc1ccccc1)C(N)=O (stereo not given)	i	i	i	i
Cc1ccc(NC(=O)CSc2nnc(C3CC3)n2CC2CCCO2)cc1C (stereo not given)	i	i	i	i
Nc1nc2c(s1)CC(c1ccccc1)CC2 (stereo not given)	i	i	25*	i
O=C(O)CCC(=O)Nc1ccc(Oc2ncnc3cc(Cl)ccc23)nc1	i	i	i	i
CSc1cccc(NC(=O)/C=C/c2cccc(Cl)c2)c1	i	i	100*	i
CC1(C)OC(=O)C(=Cc2ccc(-c3ccc(S(N)(=O)=O)cc3)o2)C(=O)O1	i	-6.2*	i	i
COc1cc(C)cc(OC)c1OCC(=O)Nc1cc(C)on1	/	i	/	/
CCOC(=O)c1c(C)n(C)c2cc(Br)c(C)cc12	i	i	i	i
CCCOc1ccc(N2C(=O)CC(N(Cc3ccco3)C(=O)CCC(=O)O)C2=O)cc1 (stereo not given)	i	i	i	i
Cn1c(=O)n(C)c2cc([N+](=O)[O-])c(N3CCN(C(=O)c4cccc(Cl)c4)CC3)cc21	i	i	i	i
CSc1ccccc1NC(=O)CN1C(=O)C2CC=CCC2C1=O (stereo not given)	/	i	/	/
NS(=O)(=O)c1ccc(CCNCc2cc(Br)ccc2OCc2ccccc2)cc1	i	i	100*	i
COc1ccc(CN(C)C(=O)c2ccc(NS(=O)(=O)c3ccccc3)cc2)c(OC)c1	i	i	i	i
CCN(CC)C(=O)Oc1ccc(Br)cc1C(=O)Nc1ccc(F)cc1F	i	i	i	i
C#CCOCCOCCOCCNc1nc(N2CCN(C(=O)CCCCCCCCCCNC(=O)[C@@H](CCC(=O)O)n3cc(CCCCCN)nn3)CC2)nc(N2CCN(C(=O)CCCCCCCCCCNC(=O)[C@H]([C@@H](C)CC)n3cc(CCCCCN)nn3)CC2)n1	i	i	i	i
CCCCC1=CC2=CC(=O)C(C)(OC(=O)CC)C(=O)C2=CN1C(CO)CO (stereo not given)	i	-5.8*	i	i
CCOc1ccc(CCNC(=O)CSc2nn(-c3ccc(C)c(Cl)c3)c(=S)s2)cc1OCC	i	-6*	i	i

Screening results deposited in PubChem by Johns Hopkins Ion Channel Center.
